Screening results from PubChem.
Pf growth 96h – P. falciparum growth inhibition at 96 hours; P. falciparum luciferase reporter growth, 96 h; Potency, µM (top dose mostly 28.7 µM), inactives show at the top dose activity change, negative = inhibition, usual class: inhibitors; hit rate 6.9% among 320,000; AID 504834; active = well fitted inhibition curve with a large enough effect; inconclusive = small, poorly fitted or top-dose-only effect, or another doubt; inactive = no such curve, though single readings can be large or run the other way; also: % is scaled to controls: 0 for no effect and ±100 for the full control effect
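Compounds incubated with erythrocytes infected by luciferase-expressing P. falciparum (2% hematocrit, 0.05% parasitemia final) for 96 hours, 37 C in 5% CO2. Growth inhibition scored as decreased luciferase luminescence.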
Pf growth 48h – P. falciparum growth inhibition at 48 hours (one generation). P. falciparum luciferase growth in erythrocytes, 48 h. Potency, µM (series often up to 28.7 µM), inactives show top-dose activity change, negative = inhibition, usual class: inhibitors. hit rate 5.9% among 310,000. AID 504832; active = well fitted inhibition curve with a large enough effect; inconclusive = small, poorly fitted or top-dose-only effect, or another doubt; inactive = no such curve, though single readings can be large or run the other way; also: % is scaled to controls: 0 for no effect and ±100 for the full control effect
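Luciferase-expressing P. falciparum in infected erythrocytes (2% hematocrit, 0.1% parasitemia final) in RPMI 1640/0.5% Albumax were exposed to compound for 48 hours at 37 C, 5% CO2; growth read as luminescence.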
RE007 growth inh – less growth of the S. pombe RE007 Vpr strain; S. pombe RE007 Vpr strain, BacTiter-Glo ATP luminescence, 24 h; Potency, µM (series often up to 92.2 µM), for the others: top-dose activity change, negative = less growth, hits mostly inhibitors; hit rate 0.21% among 360,000; active = well fitted falling curve with a large enough effect; inconclusive = small, poorly fitted or top-dose-only effect; inactive = no such curve, though single readings can be large or run the other way; also: % is scaled to controls: 0 for no effect and ±100 for the full control effect; nearly all actives have a fitted effect of over 50% in size
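Fission yeast RE007 carrying one integrated HIV-1 vpr copy, seeded at OD 0.01 in PMG+AL medium with 23 nL pinned compound. Grown 24 h at 30 degrees; viability read by BacTiter-Glo luminescence after 5 min.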
SARS PLpro yeast – blocks SARS-CoV papain-like protease in a yeast assay | S. cerevisiae expressing SARS-CoV PLpro, growth rescue | Potency, µM (series often up to 32.9 µM), without a hit: top-dose activity, positive = growth rescue, actives largely listed as activators | hit rate 0.19% among 330,000; also: 0% is about no effect; nearly all actives have a fitted effect of over 55% in size
NS1 function inh – blocks influenza NS1 protein function | Potency, µM (top dose mostly 46.1 µM), for the others: at the highest dose activity, positive = more growth | hit rate 0.4% among 270,000; also: actives are rising curves; nearly all actives have a fitted effect of over 50% in size
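In this qHTS, NS1 from influenza A is expressed in budding yeast, where it slows growth. Cells are switched from glucose to 2% galactose medium (pH 6.0, -URA), treated with compound, and growth recovery is read at OD600.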
The depositor's hits bear a star; ? = inconclusive; nt = no result given; [ ] = dose if it differs, or a comment. Most compounds without a hit are left out; they make up all but 9.5% or so of the library. Unless noted, calls follow the shape of the full dose curve. Potency is read from the fitted curve at half-maximal effect.

SMILES	Pf growth 96h	Pf growth 48h	RE007 growth inh	SARS PLpro yeast	NS1 function inh
CCOc1cccc(NC(=O)C2CC(=O)N(C)C(=Nc3ccccc3)S2)c1 (stereo unspecified)	3.7µM*	?	5.0%	0.9%	-44.9%
COc1ccc(OC)c(NC(=O)COc2coc(CN3CCCc4ccccc43)cc2=O)c1	?	10.4µM*	2.8%	-1.1%	nt
CC(=O)N1CCc2cc(S(=O)(=O)NCCC(=O)NCCc3ccccc3)ccc21	18.8%	-18.2%	8.3%	1.3%	-4.8%
CC1(c2nnnn2Cc2ccccc2)CCC(=O)N1CCOc1ccccc1 (stereo unspecified)	nt	nt	7.6%	nt	nt
CCNC(=O)c1ccc(-n2nc(C(F)(F)F)c3c2CCCC3)cc1	7.38µM*	14.7µM*	-5.6%	-1.8%	-13.2%
CN(C(=O)c1ccc(NC(=O)Cc2cccc(NC(=O)C3CCCN(C(=O)C4CCCC4)C3)c2)cc1)C1CCCC1 (stereo unspecified)	3.7µM*	11.7µM*	-12.3%	1.4%	nt
COc1ccc(SC[C@H](Cc2ccccc2)N2CC[C@@H](NC(=O)OCc3ccccc3)CCC2=O)cc1	?	7.38µM*	5.8%	-16.0%	nt
CCCS(=O)(=O)NC(=O)C1(C)CCCN(C(=O)c2cc(C)n(C(C)(C)C)n2)C1 (stereo unspecified)	nt	nt	10.3%	nt	nt
COc1ccc(C(=O)c2coc3ccc(O)c(CN4CCCC4)c23)cc1	?	nt	-7.8%	2.1%	-1.5%
COCCCN(C(=O)CCOc1ccc(C)cc1)c1c(N)n(Cc2ccccc2)c(=O)[nH]c1=O	2.2%	-6.8%	2.4%	-0.7%	nt
COCCN1C(=O)CCC1(C)C(=O)Nc1c(C)cccc1C (stereo unspecified)	nt	nt	5.0%	nt	nt
CCCCC1(CC(=O)OCC)C(=O)N(c2ccccc2)N(c2ccccc2)C1=O	14.7µM*	?	-8.1%	-17.5%	-17.5%
CCNC(=O)C(=O)N/N=C/c1cc([N+](=O)[O-])ccc1O	10.4µM*	?	-6.2%	-1.6%	nt
Cc1ccc(C)c(C(=O)OCC(=O)Nc2cccc(S(=O)(=O)N3CCCCC3)c2)c1	10.4µM*	10.4µM*	-8.6%	3.0%	nt
CN(C)CCCOC(=O)COc1ccc(Br)cc1	35.8%	?	19.2%	0.1%	2.8%
CCc1cccc(C)c1NC(=S)NCc1ccc2[nH]c(C)cc2c1	10.4µM*	13.1µM*	-0.7%	?	?
O=S(=O)(Nc1cccc2cccnc12)c1ccccc1	46.5%	3.7µM*	-5.6%	-3.2%	-45.4%
Cc1nnc(NC(=O)c2ccc(S(=O)(=O)N3CCCCC3C)cc2)o1 (stereo unspecified)	?	11.7µM*	6.6%	0.3%	-19.0%
Cc1cc(=O)[nH]c(SCC(=O)N(CCC#N)c2ccccc2)c1C#N	-17.8%	-21.0%	-9.1%	-1.5%	nt
NNC(=O)COc1ccc(-c2nccc(-c3ccc(F)cc3)n2)cc1	11.7µM*	?	1.9%	-2.1%	?
CCN(CC)c1ccc(S(=O)(=O)N2CCCCC2)cc1NC(=O)CSCc1c(C)noc1C	nt	nt	-0.9%	nt	nt
O=C(NCc1ccncc1)/C(=N/O)c1ccccc1	10.4µM*	30.0%	19.5%	3.3%	0.4%
O=c1cc(CS(=O)(=O)c2ccccc2)nc(-c2ccncc2)[nH]1	?	11.7µM*	8.1%	0.8%	nt
COc1ccc(Cn2nnc3c(=O)[nH]c(C4CCCN(C(=O)c5ccccc5)C4)nc32)cc1 (stereo unspecified)	11.7µM*	?	7.8%	1.4%	-9.4%
CC(C)N(CC(=O)O)CC(=O)O	nt	nt	nt	nt	1.8%
SMILES	Pf growth 96h	Pf growth 48h	RE007 growth inh	SARS PLpro yeast	NS1 function inh
CCOC(=O)CCSc1nc(N2CCOCC2)c2c(c1C#N)CC(C)(C)OC2	36.4%	4.65µM*	5.4%	2.1%	4.6%
CC(C)N(C(=O)N1CCN(c2ccnc3cc(Cl)ccc23)CC1)C(C)C	8.28µM*	8.28µM*	-11.2%	-0.2%	-12.9%
Cc1cc(NC(=O)CSc2ccc(-c3nc4cc(C)c(C)cc4[nH]3)cn2)no1	33.7%	3.29µM*	-9.7%	-4.2%	?
Cc1cc(NC(=O)COC(=O)C2CC(=O)N(c3ccccc3Cl)C2)no1 (stereo unspecified)	?	-13.9%	10.7%	-2.7%	9.5%
COc1ccc(N=C2NC(=O)/C(=C/c3ccco3)S2)cc1	9.28µM*	?	0.4%	-2.0%	-3.7%
O=C(O)CCC(=O)N1N=C(c2ccc(Br)cc2)CC1c1cccc(Br)c1 (stereo unspecified)	353.8%	6.57µM*	4.7%	1.9%	?
Cc1cc(C)c(NC(=O)C2CCN(C(=O)c3ccco3)CC2)c(C)c1	-0.1%	21.4%	23.0%	1.5%	11.5%
N#Cc1ccccc1Cn1cc(/C=N/Nc2ccc([N+](=O)[O-])cn2)c2ccccc21	5.22µM*	?	-13.7%	0.1%	nt
COC(=O)c1ccc(S(=O)(=O)NC(C)(C)C)n1C	44.7%	37.5%	11.0%	0.3%	3.3%
O=S(=O)(O)c1ccc(NN(c2c(O)ccc3ccccc23)S(=O)(=O)O)cc1	nt	nt	nt	nt	8.4%
Oc1ccccc1CNc1nc2ccccc2n1CCN1CCCCC1	-20.6%	2.94µM*	-4.2%	8.9%	-4.2%
O=C1C(Cc2ccccc2)Nc2ncnc(N3CCCCC3)c2N1Cc1ccc(Cl)cc1 (stereo unspecified)	11.7µM*	11.7µM*	-3.5%	-3.6%	nt
O=C(COC(=O)c1ccccc1O)Nc1cccc2ccccc12	-10.2%	3.5%	-3.4%	4.9%	nt
O=c1[nH]n2c(=O)c3c([nH]c2c1N=Nc1cccc(Cl)c1)CCC3	?	-19.2%	-10.8%	4.4%	?
CCCN(C(=O)CCSc1ccc(F)cc1)c1c(N)n(Cc2ccccc2)c(=O)[nH]c1=O	4.65µM*	11.7µM*	12.8%	-2.2%	-0.8%
COc1ccc(-n2ccnc2SCC(=O)NC2CCCC2)cc1	-1.2%	-7.5%	20.4%	-4.3%	nt
CCN(CC)C(=O)[C@H]1CC(CC(=O)NCC23CC4CC(CC(C4)C2)C3)C(=O)N2CCc3c([nH]c4ccc(OC)cc34)[C@]12C (stereo partly specified)	nt	nt	-14.9%	1.5%	nt
O=C(CNc1cccc(S(=O)(=O)N2CCOCC2)c1)Nc1ccc(C(F)(F)F)cc1	7.38µM*	6.57µM*	-3.8%	4.9%	nt
COc1ccc(C(=O)/C=C/c2cn(CC(O)CN3CCN(C)CC3)c3ccccc23)cc1OC (stereo unspecified)	11.7µM*	4.65µM*	-4.0%	0.4%	7.9%
Cc1ccc(C(CNC(=O)C(=O)Nc2ccc3c(c2)OCCO3)N2CCN(C)CC2)cc1 (stereo unspecified)	-0.8%	7.38µM*	7.6%	nt	nt
COC(=O)c1[nH]c2ccc(C)cc2c1NC(=O)CN1CCCc2ccccc21	2.33µM*	4.15µM*	6.0%	-28.6%	-3.3%
O=C(NCC1CCCN1S(=O)(=O)c1ccccc1)c1cccc(Cl)c1 (stereo unspecified)	?	?	-20.9%	-5.6%	nt
Nc1[nH]c(C(=O)c2ccccc2)c(-c2ccncc2)c1C(=O)NCc1ccc(Cl)cc1	nt	nt	12.1%	nt	nt
